Assay outcomes: PubChem BioAssay, National Center for Advancing Translational Sciences (NCATS)
Sampled rows, rich in hits. Any-hit rate of the full collection: about 6.9%.
MCF10A rereplic: A quantitative high throughput screen for small molecules that induce DNA re-replication in MCF 10a normal breast cells. MCF 10A DNA re-replication, Hoechst nuclear intensity, 48 h. Potency, µM (doses to about 46.1 µM), without a hit: top-dose activity, positive = re-replication, usual class: activators. 2.9% of 350,000 active. AID 624296, 2012; also: potency is read from the fitted curve at half-maximal effect; % of control where 0% means no effect; nearly all actives have a fitted effect of over 50% in size
SW480 rerep: A quantitative high throughput screen for small molecules that induce DNA re-replication in SW480 colon adenocarcinoma cells. SW480 DNA re-replication, Hoechst DNA content imaging, 48 h. Potency, µM (highest dose often 46.1 µM), for the others: top-dose re-replication activation, actives largely listed as activators. 1.8% of 340,000 active; also: potency is read from the fitted curve at half-maximal effect; % of control where 0% means no effect; nearly all actives have a fitted effect of over 55% in size
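SW480 cells exposed to compounds for 48 hr at 37 C, 5% CO2, then Hoechst-stained 40 min. Nuclear DNA content imaged by fluorescence scanning (405 nm excitation, 500-530 nm emission); re-replication scored as increased high-intensity nuclei.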
Giardia killer: Small Molecules that selectively kill Giardia lamblia: qHTS; Giardia lamblia trophozoite viability; activity change, % at 7.66 µM, hits read low; 0.15% of 340,000 active; AID 540267, 2011; in the data active = activity change below about -80%; inconclusive = between about -30% and that limit;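 also: parasites exposed to compound for two days anaerobically before the ATP read; % is scaled to controls: 0 for no effect and ±100 for the full control effect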
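Compounds were tested on trophozoites seeded at 100 cells/well and held 48 hrs at 37 deg C anaerobically. An ATP-based luminescent kit measured the remaining live cells.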
KB-V1 cytotox: qHTS assay for MDR1-selective chemotherapeutics: Primary screen using the drug-selected MDR subline cells KB-V1. AID 1347076, 2019. 3.4% of 400,000 active. Potency, µM (series often up to 46.1 µM), most hits filed as cytotoxic. KB-V1 MDR cells viability, CellTiter-Glo, 72 h; also: potency is read from the fitted curve at half-maximal effect; % is scaled to controls: 0 for no effect and ±100 for the full control effect; nearly all actives have a fitted effect of over 60% in size
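KB-V1 cells (P-gp-expressing MDR subline of KB-3-1) in phenol-red-free DMEM with 10% FBS were exposed to library compounds over a concentration series for 72 h at 37 degrees C. Viability read by CellTiter-Glo luminescence; concentration-effect curves fitted after normalization.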
S-ASM inh: Inhibitors of Secretory Acid Sphingomyelinase (S-ASM): qHTS; placental ASM, HMU-PC fluorogenic substrate, 60 min; Potency, µM (titrated, usually from 57.5 µM), for the others: at the highest dose activity change, negative = inhibition, hits mostly inhibitors; 0.006% of 340,000 active; AID 504937, 2011; also: potency is read from the fitted curve at half-maximal effect
Target sequence (P17405 47-631 limits assumed): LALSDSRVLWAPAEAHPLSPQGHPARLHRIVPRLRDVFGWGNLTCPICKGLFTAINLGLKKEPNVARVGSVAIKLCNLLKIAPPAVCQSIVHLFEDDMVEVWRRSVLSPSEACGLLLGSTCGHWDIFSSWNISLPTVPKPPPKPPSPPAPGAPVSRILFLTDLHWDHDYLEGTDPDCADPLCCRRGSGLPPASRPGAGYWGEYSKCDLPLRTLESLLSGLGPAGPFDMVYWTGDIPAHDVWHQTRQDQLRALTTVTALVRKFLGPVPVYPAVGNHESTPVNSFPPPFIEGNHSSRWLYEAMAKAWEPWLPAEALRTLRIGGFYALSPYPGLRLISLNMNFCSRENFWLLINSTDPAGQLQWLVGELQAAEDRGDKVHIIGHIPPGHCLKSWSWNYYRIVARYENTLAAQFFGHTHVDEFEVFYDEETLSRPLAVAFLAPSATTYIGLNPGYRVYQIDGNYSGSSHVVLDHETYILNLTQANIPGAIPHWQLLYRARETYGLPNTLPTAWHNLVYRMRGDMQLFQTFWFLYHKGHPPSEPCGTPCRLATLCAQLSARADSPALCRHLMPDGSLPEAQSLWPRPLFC
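qHTS format. ASM enzyme prepared from human placenta hydrolyses the fluorogenic substrate HMU-PC0 (9 uM final) over 60 min at 37 °C after a 10 min compound preincubation.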
KB-3-1 cytotox: qHTS assay for MDR1-selective chemotherapeutics: Primary screen using the parental adenocarcinoma cell KB-3-1 | Potency, µM (series often up to 46.1 µM), usual class: cytotoxic | AID 1347075, 2019 | KB-3-1 viability, CellTiter-Glo ATP luminescence, 72 h | 1.4% of 400,000 active; also: potency is read from the fitted curve at half-maximal effect; % is scaled to controls: 0 for no effect and ±100 for the full control effect; nearly all actives have a fitted effect of over 60% in size
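Viability of parental KB-3-1 cells, measured by CellTiter-Glo luminescence, followed a 72 h incubation at 37 °C with pinned compounds in phenol-red-free DMEM containing 10% FBS.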
Starred values were filed as active, the others as inactive; i = inactive; ? = inconclusive; / = no result given. Unless noted, calls follow the shape of the dose curve; as a rule, active = well fitted curve in the direction sought with a large enough effect; inconclusive = small, poorly fitted or top-dose-only effect, or another doubt; inactive = no such curve, though single readings can be large; an effect the other way counts as inactive or inconclusive.

SMILES	MCF10A rereplic	SW480 rerep	Giardia killer	KB-V1 cytotox	S-ASM inh	KB-3-1 cytotox
CCn1cc(C2=NOC(C(=O)Nc3ccccc3C(=O)OC)C2)c(C)n1 (centres undefined)	-6%	-11%	-3	10µM*	-2%	i
CCCN[C@@H](C)C(=O)Nc1ccccc1C	0%	0%	/	/	/	/
Cc1ccccc1-n1c(=O)c(C#N)cc2c(=O)n3ccccc3nc21	?	?	-19	i	i	i
COC(=O)c1ccc(NC(=O)c2cccc(N3C(=O)C4C5C=CC(C6CC56)C4C3=O)c2)cc1 (centres undefined)	16µM*	-2%	-12	?	-26%	?
O=C(Nc1cnn(Cc2ccc(F)cc2)c1)C(c1ccccc1)c1ccccc1	0%	-104%	-11	5.2µM*	-4%	?
C=CCn1c(CNC(=O)c2cccs2)nnc1SCC(=O)Nc1ccc(C(=O)O)cc1	8%	-10%	-8	i	5%	i
O=C(Nc1cnn(Cc2ccc(F)cc2)c1)c1noc2c1CCCC2	4.6µM*	26%	10	i	-4%	?
COc1ccc(C)cc1NC(=O)c1nnn(Cc2cccc(C(F)(F)F)c2)c1N	2.1µM*	11%	13	i	-11%	?
COc1ccccc1CNC(=O)C(NS(=O)(=O)c1ccc2c(c1)CCN2C(C)=O)C(C)C (centres undefined)	/	/	/	i	/	i
COc1ccccc1-c1cc2nc(-c3ccccc3)cc(N3CCN(C(=O)c4ccoc4)CC3)n2n1	/	/	/	9.2µM*	/	?
CCOc1ccc(N(CC(=O)Nc2ccccc2OCC)S(=O)(=O)c2c(C)noc2C)cc1	1.3µM*	5.8µM*	4	5.8µM*	-3%	3.3µM*
Cc1ccc(S(=O)(=O)Nc2cc(C)cc(CCNC=O)c2C)cc1	-3%	1%	0	18µM*	3%	i
Cc1ccc(C(=O)Nc2cccc(S(=O)(=O)N(C)c3ccccc3)c2)o1	7%	-1%	14	16µM*	-1%	i
COc1ccc(CC(=O)OCC(=O)Nc2ccc(F)cc2)cc1	0%	-4%	-1	i	-2%	i
Cc1cc2c(C)cc(=O)[nH]c2cc1NC(=O)CCl	12µM*	21µM*	3	?	-2%	?
O=C1COc2ccc(-c3cc(-c4ccccc4)c4c(n3)-c3cc(Cl)ccc3OC4)cc2N1	/	/	/	i	/	i
CCc1ccc(-c2nc3cc(NC(=O)c4cc5ccccc5cc4OC)ccc3o2)cc1	/	/	/	?	/	i
CC(=O)NCCC(=O)Nc1nc(-c2c[nH]c3ccccc23)cs1	2%	-11%	-13	i	-2%	i
COC(=O)CC1(C(=O)OC)Oc2ccc(Br)cc2C(=O)N1c1cc(Cl)c(Cl)cc1Cl (centres undefined)	-8%	?	-4	10µM*	0%	?
O=C1CC(/C=C/c2ccccn2)=Nc2ccccc2N1	-1%	?	13	?	3%	18µM*
CCN(CC)c1cc(C)c2cc(NC(=O)c3cc(OC)cc(OC)c3)ccc2n1	/	/	/	i	/	i
Cc1c(N=Nc2c(-c3ccc([N+](=O)[O-])cc3)[nH]n(C(N)=S)c2=O)cccc1[N+](=O)[O-]	?	?	-16	16µM*	-4%	21µM*
O=C(Nc1ccc(F)cc1Cl)c1cnc(N2CCOCC2)c2ccccc12	/	/	/	i	/	i
NC(=O)COc1ccc(C(=O)/C=C2/C(=O)Nc3ccccc32)cc1	?	23µM*	-8	i	-5%	i
COc1ccc2c(c1)O[C@@H](c1cccc(C(F)(F)F)c1)[C@H](O)C2=O	7%	21µM*	/	/	/	/
SMILES	MCF10A rereplic	SW480 rerep	Giardia killer	KB-V1 cytotox	S-ASM inh	KB-3-1 cytotox
Cc1ccc2c(=O)cc(C(=O)Nc3cccc(Cl)c3C)oc2c1C	/	/	/	i	/	i
COc1cc(NC(=O)c2ccc(Br)cc2)c(OC)cc1NC(=O)c1ccccc1	?	-2%	?	i	203%	i
Cc1cc(Br)cc(Br)c1OCC(=O)NNC(=O)c1ccoc1C	-2%	-1%	9	?	-4%	i
CCn1c(/N=C/c2ccccc2NS(=O)(=O)c2ccc(C)cc2)nc2ccccc21	?	-5%	13	i	2%	i
CSc1cc(-c2ccc(Cl)cc2)c(C(=O)NN)s1	?	?	-11	8.2µM*	4%	?
O=C1c2cccc3c([N+](=O)[O-])ccc(c23)C(=O)N1c1ccccn1	4.1µM*	12µM*	-2	?	1%	i
Cc1sc2ncnc(N3CCN(S(=O)(=O)c4ccccc4)CC3)c2c1C	12%	-7%	6	7.3µM*	-5%	i
O=C(Nc1nc(-c2cccs2)cs1)c1ccco1	?	-5%	-10	?	-4%	?
COc1ccc(N(CC(=O)NCCSC2CCCCC2)S(=O)(=O)c2ccccc2)cc1OC	13%	10%	11	/	2%	/
COc1ccc(-c2csc3ncnc(N4CCN(c5ccccc5[N+](=O)[O-])CC4)c23)cc1	16µM*	?	16	/	-6%	/
COc1ccc2c(c1)CCc1sc(NC(=O)c3ccco3)nc1-2	14%	-1%	-4	i	-5%	i
CCc1ccc(NC(=O)CSC2=Nc3ccccc3C3=NC(CC(=O)NCc4cccs4)C(=O)N23)cc1 (centres undefined)	/	/	/	?	/	i
Cc1cc(Nc2ccccc2F)n2nc(-c3ccccc3)nc2n1	/	/	/	i	/	i
O=C(c1ccc2c(c1)N(Cc1c(F)cccc1Cl)C(=O)c1ccccc1S2)N1CCCC1	/	/	/	i	/	i
COc1ccc(OC)c(/C=C2\SC(=S)N(Cc3cccnc3)C2=O)c1	6.5µM*	16µM*	-3	15µM*	-19%	?
O=C(NCCOc1cccc(Oc2ccccc2)c1)c1cc(-n2cnnc2)ccc1Cl	3%	0%	-11	16µM*	-10%	i
CCc1ccc(Nc2cc(C)nc3nc(Cc4ccc(Cl)cc4)nn23)cc1	/	/	/	?	/	21µM*
CCOc1ccc(Br)cc1C1=NN(C(C)=O)C(c2ccc([N+](=O)[O-])s2)O1 (centres undefined)	?	8.2µM*	?	i	-6%	?
CC1CCC(Nc2nc3c(-c4cccc(C(F)(F)F)c4)nnn3c3ccccc23)CC1 (centres undefined)	/	/	/	i	/	i
COc1ccc(Br)cc1CNC(=O)C1COc2ccccc2C1 (centres undefined)	/	/	/	i	/	i
